Activity calls are given as the source filed them. Unless noted, how the calls were made is not given here.
Assays:
[1] = resazurin metabolic signal in HepG2 cells – cell-based, resazurin fluorescence, 24 h, PK04 Diversity Set, profiling panel (AID 1172); settings: HepG2 viability, higher = more signal; further: test concentration not given here
[2] = budding yeast growth changes without added modifier – OD600, strain BY4716, 24 h, basal condition, primary screen (AID 1173); settings: S. cerevisiae BY4716 growth, OD600, 24 h; higher = more signal, called active from +8 up or from −8 down
[3] = viability profiling in MM1S myeloma cells – cell-based, resazurin fluorescence, basal, 24 h, PK04 Diversity Set, profiling panel (AID 1174); settings: higher = more signal, called active from +8 up or from −8 down;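 further: MM1S multiple myeloma cell line; test concentration not given here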
[4] = molecular target: Dihydroorotate dehydrogenase (quinone), mitochondrial (Plasmodium falciparum (isolate 3D7)) (UniProt Q08210); experiment: inhibition of P. falciparum DHODH – biochemical, C-terminal His tag, absorbance 600 nm, primary screen (AID 1175); settings: PfDHODH enzyme, DCIP absorbance 600 nm; higher = more signal, called active from +8 up or from −8 down;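 further: recombinant parasite enzyme with a five histidine tag at its C terminus; test concentration not given here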
[5] = inhibition of PAO1 biofilm formation – strain PAO1, LB-PBS medium, absorbance 600 nm, primary screen (AID 1176); further: test concentration not given here; settings: P. aeruginosa PAO1 growth/biofilm, A600, 12 h; higher = more signal
[6] = growth modulation of vineyard yeast isolate – strain RM11-1a, OD600, basal, 24 h, primary screen (AID 1177);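 further: cultures grown under basal conditions with no added stressor; test concentration not given here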; settings: S. cerevisiae RM11-1a growth, OD600, 24 h; higher = more signal, called active from +8 up or from −8 down
[7] = growth of efflux-deficient E. coli DRC39 – strain DRC39, OD650, 24 h, E. coli filamentation inducers, primary screen (AID 1178);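 further: growth measured as culture turbidity by optical density at 650 nm; test concentration not given here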; settings: E. coli DRC39 acrAB, higher = more signal, called active from +8 up or from −8 down
[8] = growth of efflux-deficient E. coli DRC39 – strain DRC39, OD650, 48 h, E. coli filamentation inducers, primary screen (AID 1179);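 further: screen aims at cell division blockers that make cells filament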; settings: E. coli DRC39 delta-acrAB growth, higher = more signal, called active from +8 up or from −8 down
[9] = viability profiling in RPMI8226 myeloma cells – cell-based, resazurin fluorescence, basal, 24 h, PK04 Diversity Set, profiling panel (AID 1180); settings: higher = more signal;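 further: RPMI8826 multiple myeloma cell line at 5000 cells per well; test concentration not given here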
[10] = molecular target: E3 ubiquitin-protein ligase XIAP (Homo sapiens) (UniProt P98170); experiment: small molecules binding XIAP protein – biophysical, small-molecule microarray, fluorescence 635 nm, primary screen (AID 1181); settings: higher = more signal;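 further: score merges 667 nm emission and signal to noise over triplicate slides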
Chain of E3 ubiquitin-protein ligase XIAP (Homo sapiens) (P98170 whole entry, looked up): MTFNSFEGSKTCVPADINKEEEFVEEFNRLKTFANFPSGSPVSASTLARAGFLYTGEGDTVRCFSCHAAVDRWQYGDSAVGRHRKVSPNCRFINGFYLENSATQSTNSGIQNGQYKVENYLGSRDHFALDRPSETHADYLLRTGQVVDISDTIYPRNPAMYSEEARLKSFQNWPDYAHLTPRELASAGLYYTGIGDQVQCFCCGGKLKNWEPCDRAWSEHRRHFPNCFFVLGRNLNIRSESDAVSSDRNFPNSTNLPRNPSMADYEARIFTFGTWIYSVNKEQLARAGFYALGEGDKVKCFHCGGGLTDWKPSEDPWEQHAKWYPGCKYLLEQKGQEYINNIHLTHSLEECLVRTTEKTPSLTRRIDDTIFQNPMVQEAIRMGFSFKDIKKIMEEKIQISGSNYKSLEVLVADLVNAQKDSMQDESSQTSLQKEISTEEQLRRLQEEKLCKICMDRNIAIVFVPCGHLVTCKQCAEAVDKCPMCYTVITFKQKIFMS

Chain of Dihydroorotate dehydrogenase (quinone), mitochondrial (Plasmodium falciparum (isolate 3D7)) (Q08210 whole entry, looked up): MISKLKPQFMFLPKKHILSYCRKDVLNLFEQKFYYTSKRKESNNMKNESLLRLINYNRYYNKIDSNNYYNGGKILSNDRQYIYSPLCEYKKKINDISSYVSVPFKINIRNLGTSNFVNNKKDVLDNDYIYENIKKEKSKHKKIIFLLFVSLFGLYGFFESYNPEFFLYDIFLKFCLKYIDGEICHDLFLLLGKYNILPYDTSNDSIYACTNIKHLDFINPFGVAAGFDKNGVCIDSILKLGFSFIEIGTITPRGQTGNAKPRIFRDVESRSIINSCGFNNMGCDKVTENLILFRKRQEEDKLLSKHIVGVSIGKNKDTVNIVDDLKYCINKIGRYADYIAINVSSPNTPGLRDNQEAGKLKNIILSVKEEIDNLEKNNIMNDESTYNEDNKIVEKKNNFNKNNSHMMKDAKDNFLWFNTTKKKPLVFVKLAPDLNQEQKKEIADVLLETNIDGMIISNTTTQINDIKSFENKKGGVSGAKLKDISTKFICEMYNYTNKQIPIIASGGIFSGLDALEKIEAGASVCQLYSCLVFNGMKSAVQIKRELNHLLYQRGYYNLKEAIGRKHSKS

Compound | z-score [1] | z-score [2] | z-score [3] | composite z-score [4] | z-score [5] | z-score [6] | z-score [7] | z-score [8] | z-score [9] | composite z-score [10]
C[C@]12CCC3c4ccc(OCC5CO5)cc4CCC3C1CC[C@@H]2O (stereo not given in full) | 0.689 | -3.59 (inactive) | 0.383 (inactive) | -0.187 (inactive) | 0.52 (inactive) | 1.27 (inactive) | -0.424 (inactive) | -0.431 (inactive) | 1.68 | -0.148
O=C1[C@H]2[C@H]3[C@H](O)[C@H](O)CC(=NO[C@@H]4O[C@H](CO)[C@@H](O)[C@H](O)[C@H]4O)[C@H]3CC[C@H]2C(=O)N1C[C@@H]1CCCO1 | 0.724 | 0.628 (inactive) | -1.45 (inactive) | -0.595 (inactive) | -0.355 (inactive) | 0.855 (inactive) | 0.42 (inactive) | 0.595 (inactive) | -0.39 | 0.127
CCOC(=O)[C@H](Cc1ccccc1)NC(=O)CCC1CC(OC(=O)NCCc2ccc(F)cc2)CC2(CCCC(COC(=O)NCCC(C)C)O2)O1 (stereo not given in full) | 0.456 | -0.0624 (inactive) | 0.129 (inactive) | 0.0106 (inactive) | 0.0737 (inactive) | 1.05 (inactive) | 0.953 (inactive) | -0.203 (inactive) | 1.16 | -0.0543
C[C@@H]1CC[C@@H](C(=O)O)N[C@H]1c1cccc(N2CCOCC2)c1 | 0.764 | -1.62 (inactive) | 0.7 (inactive) | 0.18 (inactive) | 0.143 (inactive) | -0.206 (inactive) | 1.32 (inactive) | 1.13 (inactive) | 0.198 | 0.13
O=C1C2=CC[C@H]3C(=O)N(C[C@@H]4CCCO4)C(=O)[C@H]3[C@H]2[C@H](O)[C@@H]2O[C@H]12 | -0.154 | -0.87 (inactive) | -4.71 (inactive) | -0.619 (inactive) | -0.343 (inactive) | -0.511 (inactive) | 0.0929 (inactive) | 0.424 (inactive) | -1.7 | 0.204
CC(CCN1CCCCc2nc(C)c(C)cc21)=NO[C@@H](C)c1cc(-c2c(C)cc(C)cc2C)no1 | 1.18 | -6.11 (inactive) | 0.862 (inactive) | -0.525 (inactive) | -0.467 (inactive) | -0.62 (inactive) | 0.777 (inactive) | 0.935 (inactive) | 1.51 | 0.626
COc1ccc(COC(=O)NN=C2C[C@@H](O)[C@@H](O)[C@@H]3[C@@H]4C(=O)N([C@@H](C)c5ccccc5)C(=O)[C@@H]4CC[C@@H]23)cc1 | -0.295 | 0.501 (inactive) | -0.525 (inactive) | -0.194 (inactive) | -0.0363 (inactive) | -0.887 (inactive) | 0.0247 (inactive) | 0.528 (inactive) | -0.521 | -0.126
COc1ccc(O[C@H]2C=C[C@@H](c3ccccc3)O[C@@H]2COC(=O)NCc2cccc3ccccc23)cc1 | -0.556 | 0.476 (inactive) | -0.079 (inactive) | -0.0459 (inactive) | 0.79 (inactive) | 0.846 (inactive) | -0.424 (inactive) | -0.257 (inactive) | 0.283 | -0.0448
C[C@@H](c1ccccc1)N1C(=O)[C@H]2[C@H]3[C@H](O)[C@H](O)CC(=NOC[C@@H](O)COCc4ccco4)[C@H]3CC[C@H]2C1=O | -0.259 | -0.123 (inactive) | 0.899 (inactive) | -0.222 (inactive) | 0.118 (inactive) | -0.286 (inactive) | -0.501 (inactive) | -0.267 (inactive) | 0.0536 | -0.102
COc1ccc(O[C@H]2C=C[C@@H](C#Cc3ccccc3)O[C@@H]2CO)cc1 | 0.124 | -10.4 (active) | -1.24 (inactive) | -0.759 (inactive) | 0.0372 (inactive) | -0.76 (inactive) | 0.633 (inactive) | 0.14 (inactive) | -0.021 | -0.0412
O=C1[C@H]2CCn3c(=O)n(-c4ccccc4)c(=O)n3[C@H]2[C@H](O)[C@@H]2O[C@H]12 | -0.507 | -0.251 (inactive) | -0.468 (inactive) | -0.106 (inactive) | -0.212 (inactive) | -0.303 (inactive) | -0.447 (inactive) | -0.489 (inactive) | -0.579 | -0.287
CON=C(C)CCC(=O)OC[C@H]1O[C@H](C#Cc2ccccc2)C=C[C@@H]1Oc1ccc(C)cc1 | -0.118 | -0.944 (inactive) | -0.642 (inactive) | 0.444 (inactive) | 0.298 (inactive) | 0.888 (inactive) | 0.556 (inactive) | -1.88 (inactive) | -0.549 | 0.289
CCOC(=O)[C@H](CC(C)C)NC(=O)CCC1CC(OC(=O)NCc2ccc3c(c2)OCO3)CC2(CCCC(COC(=O)NCCc3ccccc3OC)O2)O1 (stereo not given in full) | 0.686 | 0.594 (inactive) | -0.0143 (inactive) | -0.445 (inactive) | 0.614 (inactive) | -0.173 (inactive) | -0.163 (inactive) | -1.02 (inactive) | 0.512 | -0.102
Cc1cc(C)c(-c2cc([C@H](C)ON=C[C@@H](C)[C@H](OCc3ccccc3)C(C)C)on2)c(C)c1 | -0.811 | 0.462 (inactive) | -0.258 (inactive) | -0.382 (inactive) | -0.23 (inactive) | 0.255 (inactive) | 0.262 (inactive) | 0.336 (inactive) | -0.522 | 0.02
CC(C)=CCCC(C)=CCON=C1C[C@@H](O)[C@@H](O)[C@@H]2[C@@H]3C(=O)N(Cc4ccc5c(c4)OCO5)C(=O)[C@@H]3CC[C@@H]12 | 0.542 | -0.872 (inactive) | 0.411 (inactive) | -0.396 (inactive) | -0.437 (inactive) | 0.268 (inactive) | 0.499 (inactive) | -0.588 (inactive) | 0.354 | -0.17
COC(=O)[C@@H]1CC[C@H](C)[C@@H](c2ccc(Br)cc2)N1C(=O)C(F)(F)F | 0.0841 | -0.475 (inactive) | 0.27 (inactive) | 0.724 (inactive) | 0.213 (inactive) | 1.21 (inactive) | -0.0765 (inactive) | -0.204 (inactive) | 0.399 | 0.0225
CCCNC(=O)OC[C@H]1O[C@H](CCON=C[C@@H](NS(=O)(=O)c2ccc(C)cc2)[C@H](C)C=CCC(=O)OC)C=C[C@@H]1Oc1ccc(OC)cc1 | -0.765 | 0.0177 (inactive) | 0.0958 (inactive) | 0.216 (inactive) | 0.311 (inactive) | -0.803 (inactive) | 0.101 (inactive) | -0.138 (inactive) | 0.732 | -0.207
CC(C)CON=C1C[C@@H](O)[C@@H](O)[C@@H]2[C@@H]3C(=O)N(C(C)(C)C)C(=O)[C@@H]3CC[C@@H]12 | -0.685 | -0.322 (inactive) | 0.4 (inactive) | -1.88 (inactive) | 0.295 (inactive) | -0.492 (inactive) | 0.796 (inactive) | -1.13 (inactive) | -0.463 | -0.277
CC(C)=NOC(C)CN1CCCc2nc(C)c(C)cc21 (stereo not given) | -0.249 | -0.211 (inactive) | -0.0014 (inactive) | 0.787 (inactive) | 0.854 (inactive) | -0.0702 (inactive) | 0.0251 (inactive) | -0.726 (inactive) | -0.572 | -0.0676
CCOC(=O)[C@H](CC(C)C)NC(=O)CCC1CC(OC(=O)NCc2ccc3c(c2)OCO3)CC2(CCCC(COC(=O)NCCC(C)C)O2)O1 (stereo not given in full) | 0.54 | -0.214 (inactive) | 1.03 (inactive) | 0.126 (inactive) | 0.462 (inactive) | 0.175 (inactive) | 1 (inactive) | -0.0965 (inactive) | 0.497 | 0.0065
CC(C)[C@@H](OCc1ccccc1)[C@H](C)CON=C1[C@H]2CCn3c(=O)n(-c4ccccc4)c(=O)n3[C@H]2[C@H](O)[C@@H]2O[C@H]12 | -0.486 | -1.96 (inactive) | -0.704 (inactive) | -1.78 (inactive) | -0.348 (inactive) | -0.402 (inactive) | 0.961 (inactive) | 0.876 (inactive) | -0.789 | -0.193
CCOC(=O)[C@H](CC(C)C)NC(=O)CCC1CC(OC(=O)NCc2ccc3c(c2)OCO3)CC2(CCCC(COC(=O)NCc3ccccc3)O2)O1 (stereo not given in full) | 1.32 | 0.918 (inactive) | 0.624 (inactive) | -0.047 (inactive) | -0.282 (inactive) | 1.26 (inactive) | 0.533 (inactive) | -0.0559 (inactive) | 0.836 | 0.0727
COc1ccc(COC(=O)NN=C2C[C@@H](O)[C@@H](O)[C@@H]3[C@@H]4C(=O)N(C[C@@H]5CCCO5)C(=O)[C@@H]4CC[C@@H]23)cc1 | -0.407 | 0.443 (inactive) | 0.075 (inactive) | -0.367 (inactive) | 0.328 (inactive) | 0.513 (inactive) | 1.02 (inactive) | 1.11 (inactive) | 0.115 | -0.0559
CC(CCN1CCCCc2nc(C)c(C)cc21)=NO[C@H](C)c1cn([C@@H]2COC[C@H]2O)nn1 | 0.404 | 1.62 (inactive) | -1.64 (inactive) | -0.21 (inactive) | -0.561 (inactive) | 0.811 (inactive) | 0.715 (inactive) | 0.821 (inactive) | -0.256 | 0.256
COC(=O)CC=C[C@@H](C)[C@@H](C=NOC[C@@H](O)COCc1ccco1)NS(=O)(=O)c1ccc(C)cc1 | -0.8 | 0.0959 (inactive) | -0.309 (inactive) | 0.444 (inactive) | -0.312 (inactive) | 0.186 (inactive) | 0.388 (inactive) | 0.124 (inactive) | -0.974 | -0.309
COC(=O)CC=C[C@@H](C)[C@@H](C=NOC(C)CN1CCCCc2nc(C)c(C)cc21)NS(=O)(=O)c1ccc(C)cc1 (stereo not given in full) | -0.194 | 0.434 (inactive) | -0.71 (inactive) | -0.069 (inactive) | 0.0525 (inactive) | -0.472 (inactive) | 0.424 (inactive) | 0.607 (inactive) | 0.0077 | -0.244

From PubChem BioAssay
